A number with no mark means an inactive call. Results filed as inconclusive are left out. A call without a number means that no potency is given here. Active and inactive are the calls of the source. Unless noted, calls come from the whole dose curve; as a rule, active = well fitted curve in the direction sought with a large enough effect in the repeat runs; inconclusive = weak or mixed curves; inactive = no such curve, though single readings can be large; an effect the other way counts as inactive or inconclusive.
How the values were obtained:
[1] = qHTS assay for small molecules that induce genotoxicity in human embryonic kidney cells expressing luciferase-tagged ATAD5 (AID 651632); note: nearly all actives have a fitted effect of over 15% in size; note: potency is the fitted concentration of half-maximal effect
Summary of the method: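 DMSO vehicle served as the control. HEK293T reporter cells, 16 hr at 37C, then 30 min Amplite at room temperature; ATAD5 induction is measured as luciferase activity.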

[2] = qHTS assay for small molecule agonists of the p53 signaling pathway - cell viability (AID 651633; calls by dose curve;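 note: p53RE-bla HCT reporter cells with a stable beta-lactamase p53 reporter; series mostly up to about 83 µM; nearly all actives have a fitted effect of over 30% in size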)
Summary of the method: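 p53RE-bla cells were treated with compound for 16 hours at 37 C. Cytotoxicity was then measured as CellTiter-Glo luminescence after 30 min at room temperature.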

[3] = qHTS assay for small molecule disruptors of the mitochondrial membrane potential - cell viability (AID 720634; calls by dose curve;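 note: human HepG2 liver cancer cells; series mostly up to about 83 µM; nearly all actives have a fitted effect of over 20% in size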)
Summary of the method: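 Viability of HepG2 cells is scored from ATP content by luminescence; cells are exposed to compound for 1 hr at 37 C and 5% CO2, then dosed with m-MPI dye before the CellTiter-Glo reagent.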

[4] = qHTS assay for small molecule disruptors of the mitochondrial membrane potential (AID 720635); note: potency is the fitted concentration of half-maximal effect
Summary of the method: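 HepG2 cells exposed to compound 1 hr at 37C, then Mito-MPS dye 30 min. Ratio read of aggregate (540/590 nm) versus monomer (490/535 nm) fluorescence.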

[5] = qHTS assay to test for compound auto fluorescence at 535 nm (green) in HepG2 cells (AID 720675)
[6] = qHTS assay to test for compound auto fluorescence at 460 nm (blue) in HEK293 cells (AID 720678)
Summary of the method: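 After cell attachment (4-5 hr, 37C), compounds were pinned onto HEK293 monolayers in 10% dialyzed FBS medium. The blue channel (405/460 nm) was read following overnight culture. Equivalency was calculated against triamterene.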

[7] = qHTS assay to test for compound auto fluorescence at 535 nm (green) in HEK293 cells (AID 720680)
[8] = qHTS assay to test for compound auto fluorescence at 460 nm (blue) in HEK293 cell free culture (AID 720681)
Summary of the method: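 Compounds were added to cell-free DMEM with 10% FBS and fluorescence read directly. The blue channel used 405 nm excitation and 460 nm emission, with triamterene as the reference fluorophore.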

[9] = qHTS assay to test for compound auto fluorescence at 535 nm (green) in HEK293 cell free culture (AID 720682)
Summary of the method: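 Measurement is a direct plate read of green fluorescence (485 nm in, 535 nm out) after compound addition to serum-supplemented DMEM lacking cells, with fluorescein used to express intensities.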

[10] = qHTS assay to test for compound auto fluorescence at 590 nm (red) in HEK293 cell free culture (AID 720683)
Summary of the method: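 Cell-free wells of DMEM with 10% FBS received compound, and intrinsic fluorescence was read at excitation/emission 540/590 nm. Values expressed as equivalence to Rose Bengal sodium.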

[11] = qHTS assay to test for compound auto fluorescence at 590 nm (red) in HepG2 cell free culture (AID 720684)
Summary of the method: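 Auto fluorescence equivalency versus Rose Bengal sodium, red channel Ex/Em 540/590 nm; compounds in cell-free MEM/10% FBS; DMSO vehicle control.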

[12] = qHTS assay to test for compound auto fluorescence at 535 nm (green) in HepG2 cell free culture (AID 720686)
[13] = qHTS assay to test for compound auto fluorescence at 460 nm (blue) in HepG2 cells (AID 720687)
Summary of the method: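 HepG2 cells in MEM with 10% FBS, attached overnight at 37 C, were exposed to compound or DMSO for 1 hr at 37 C, 5% CO2. Blue fluorescence was read at 405/460 nm, with triamterene as reference fluorophore.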

[14] = target: Glucocorticoid receptor (Homo sapiens) (UniProt P04150); experiment: qHTS assay to identify small molecule agonists of the glucocorticoid receptor (GR) signaling pathway (AID 720691; active = well fitted activation curve with a large enough effect in the signal ratio in the repeat runs, not every such curve was filed as active; the % refers to the signal ratio; note: potency is the fitted concentration of half-maximal effect)
Summary of the method: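 Compounds in DMSO, alongside positive controls, were added to GR-bla HeLa reporter cells and incubated 18 h at 37 C; GRE-driven beta-lactamase was detected by fluorescence after 2 h with FRET substrate at room temperature.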

[15] = target: Glucocorticoid receptor (Homo sapiens) (UniProt P04150); experiment: qHTS assay to identify small molecule antagonists of the glucocorticoid receptor (GR) signaling pathway (AID 720692; active = well fitted inhibition curve with a large enough effect in the signal ratio in the repeat runs, not every such curve was filed as active; the % refers to the signal ratio; note: potency is the fitted concentration of half-maximal effect)
Summary of the method: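 In a 1536-well cell format, compounds were added 4 h after seeding GR-bla HeLa cells, together with dexamethasone at 5 nM final; reporter activity was measured by FRET-substrate fluorescence following 18 h at 37 C.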

[16] = qHTS assay for small molecules that induce genotoxicity in human embryonic kidney cells expressing luciferase-tagged ATAD5 - cell viability (AID 651634; calls by dose curve; note: nearly all actives have a fitted effect of over 25% in size)
Summary of the method: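 Here HEK293T cells with the ATAD5 luciferase reporter are incubated with test compounds for 15.5 hr, and cytotoxicity is then gauged by measuring protease activity in live cells using fluorescence.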

[17] = qHTS assay to test for compound auto fluorescence at 590 nm (red) in HEK293 cells (AID 720679)
Summary of the method: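 Plates of HEK293 cells (10% dialyzed FBS) are treated with 23 nL compound or DMSO vehicle after a 4-5 hr attachment period, incubated overnight at 37C, and read for red fluorescence at 540/590nm.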

[18] = qHTS assay to test for compound auto fluorescence at 460 nm (blue) in HepG2 cell free culture (AID 720685)
Summary of the method: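 Cell-free plates of MEM plus 10% FBS received 23 nL compound or DMSO vehicle; blue-channel (405/460 nm) intensity scored against triamterene as reference fluorophore.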

[19] = qHTS assay to test for compound auto fluorescence at 590 nm (red) in HepG2 cells (AID 720674)
Summary of the method: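 Fluorescence at 590 nm emission following 540 nm excitation was recorded from HepG2 wells one hour after compound transfer, with DMSO-only wells as vehicle and Rose Bengal sodium equivalency as the scale.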

Chain of Glucocorticoid receptor (Homo sapiens) (P04150 whole entry, looked up): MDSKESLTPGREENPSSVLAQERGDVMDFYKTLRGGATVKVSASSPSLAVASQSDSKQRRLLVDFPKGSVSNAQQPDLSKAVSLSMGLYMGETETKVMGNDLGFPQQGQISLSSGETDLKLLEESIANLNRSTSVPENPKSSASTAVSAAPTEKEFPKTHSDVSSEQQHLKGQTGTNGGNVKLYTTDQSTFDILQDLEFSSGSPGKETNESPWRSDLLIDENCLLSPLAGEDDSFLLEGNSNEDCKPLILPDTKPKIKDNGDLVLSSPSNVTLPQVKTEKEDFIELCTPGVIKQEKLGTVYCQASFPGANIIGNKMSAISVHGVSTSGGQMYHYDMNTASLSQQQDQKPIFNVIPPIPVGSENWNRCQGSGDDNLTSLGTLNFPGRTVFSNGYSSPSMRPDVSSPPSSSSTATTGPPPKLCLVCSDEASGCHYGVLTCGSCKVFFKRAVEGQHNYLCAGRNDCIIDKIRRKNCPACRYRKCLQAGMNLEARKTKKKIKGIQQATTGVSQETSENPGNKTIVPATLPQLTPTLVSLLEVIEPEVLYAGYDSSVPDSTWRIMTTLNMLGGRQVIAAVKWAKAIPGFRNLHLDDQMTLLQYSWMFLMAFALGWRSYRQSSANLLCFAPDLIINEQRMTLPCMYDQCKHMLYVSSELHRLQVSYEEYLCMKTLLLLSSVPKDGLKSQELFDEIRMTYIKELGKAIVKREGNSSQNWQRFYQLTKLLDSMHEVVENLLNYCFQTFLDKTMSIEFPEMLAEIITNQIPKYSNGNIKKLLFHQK

Oc1ccc(Nc2ccccc2)cc1
Potency [1]: inactive
Potency [2]: inactive
Potency [3]: inactive
Potency [4]: 54.5 µM (active)
outcome [5]: inactive
Potency [6]: inactive
outcome [7]: inactive
Potency [8]: inactive
outcome [9]: inactive
outcome [10]: inactive
outcome [11]: inactive
outcome [12]: inactive
Potency [13]: inactive
Potency [14]: inactive
Potency [15]: inactive

CCCOc1ccc(S(=O)(=O)N2CCN(CC)CC2)cc1-c1nc2c(CC)n(Cc3ccccn3)nc2c(=O)[nH]1
Potency [1]: inactive
Potency [2]: inactive
Potency [16]: inactive
Potency [3]: inactive
outcome [5]: inactive
Potency [6]: inactive
outcome [17]: inactive
outcome [7]: inactive
Potency [8]: inactive
outcome [9]: inactive
outcome [10]: inactive
outcome [11]: inactive
Potency [18]: inactive
outcome [12]: inactive
Potency [13]: inactive
Potency [14]: inactive

CC(Cl)C(Cl)Cl (stereo unspecified)
Potency [1]: inactive
Potency [2]: inactive
Potency [3]: inactive
Potency [4]: inactive
outcome [19]: inactive
outcome [5]: inactive
Potency [6]: inactive
outcome [7]: inactive
Potency [8]: inactive
outcome [9]: inactive
outcome [10]: inactive
outcome [11]: inactive
Potency [18]: inactive
outcome [12]: inactive
Potency [13]: inactive
Potency [14]: inactive
Potency [15]: inactive

NC(=O)N(O)[C@@H]1C=C[C@H](Oc2cccc(Oc3ccc(F)cc3)c2)C1
Potency [1]: inactive
Potency [2]: inactive
Potency [16]: inactive
outcome [5]: inactive
Potency [6]: inactive
outcome [17]: inactive
outcome [7]: inactive
Potency [8]: inactive
outcome [9]: inactive
outcome [10]: inactive
outcome [11]: inactive
outcome [12]: inactive
Potency [13]: inactive
Potency [14]: inactive

O=C(CS)OCCOC(=O)CS
Potency [1]: 30.6 µM (active)
Potency [2]: inactive
Potency [16]: inactive
outcome [19]: inactive
outcome [5]: inactive
Potency [6]: inactive
outcome [17]: inactive
Potency [8]: inactive
outcome [9]: inactive
outcome [10]: inactive
outcome [11]: inactive
Potency [18]: inactive
outcome [12]: inactive

CCOC(=O)c1ccccc1OC
Potency [1]: inactive
Potency [2]: inactive
Potency [16]: inactive
Potency [4]: inactive
outcome [19]: inactive
Potency [6]: inactive
outcome [17]: inactive
outcome [7]: inactive
Potency [8]: inactive
outcome [9]: inactive
outcome [10]: inactive
outcome [11]: inactive
Potency [18]: inactive
outcome [12]: inactive
Potency [13]: inactive

COCc1c(C(C)C)nc(C(C)C)c(/C=C/[C@@H](O)C[C@@H](O)CC(=O)O)c1-c1ccc(F)cc1
Potency [1]: inactive
Potency [2]: inactive
Potency [16]: inactive
outcome [19]: inactive
outcome [5]: inactive
Potency [6]: inactive
outcome [17]: inactive
outcome [7]: inactive
Potency [8]: inactive
outcome [9]: inactive
outcome [10]: inactive
outcome [11]: inactive
outcome [12]: inactive
Potency [13]: inactive
Potency [15]: 3.38 µM (active)

C=CC(=C)CCCC(C)(C)OC(C)=O
Potency [1]: inactive
Potency [2]: inactive
Potency [16]: inactive
Potency [4]: inactive
outcome [19]: inactive
Potency [6]: inactive
outcome [17]: inactive
outcome [7]: inactive
Potency [8]: inactive
outcome [9]: inactive
outcome [10]: inactive
outcome [11]: inactive
Potency [18]: inactive
outcome [12]: inactive
Potency [13]: inactive
Potency [14]: inactive
Potency [15]: inactive

CC(=O)[C@H]1CC[C@H]2[C@@H]3C=CC4=CC(=O)CC[C@@]4(C)[C@@H]3CC[C@]12C
Potency [1]: inactive
Potency [2]: inactive
Potency [3]: inactive
fluorescence, relative to Rose Bengal [19]: -0.279% [at 18.6 µM]
fluorescence, % of fluorescein control [5]: -0.0643% [at 18.6 µM]
fluorescence, % of triamterene [6]: -0.137% [at 18.6 µM]
fluorescence, % of fluorescent control [17]: -0.3% [at 18.6 µM]
fluorescence, % of fluorescent control [8]: -0.214% [at 18.6 µM]
activity change [9]: -0.278% [at 18.6 µM]
fluorescence, % of fluorescent control [10]: -0.0895% [at 18.6 µM]
fluorescence, % of Rose Bengal [11]: -0.458% [at 18.6 µM]
fluorescence, % of fluorescent control [18]: -0.0065% [at 18.6 µM]
fluorescence, % of fluorescein control [12]: -0.0891% [at 18.6 µM]
fluorescence, % of fluorescent control [13]: 0.0499% [at 18.6 µM]
Potency [14]: 0.0007 µM (active)
Potency [15]: 1.82 µM (active)

CC(C)=CC=O
Potency [1]: inactive
Potency [2]: inactive
Potency [16]: inactive
Potency [4]: inactive
outcome [19]: inactive
outcome [5]: inactive
Potency [6]: inactive
outcome [17]: inactive
outcome [7]: inactive
Potency [8]: inactive
outcome [9]: inactive
outcome [10]: inactive
outcome [11]: inactive
Potency [18]: inactive
outcome [12]: inactive
Potency [13]: inactive
Potency [14]: inactive

NC(=O)Cn1c(=O)cc(CCN2CCN(c3nccc4sccc34)CC2)c2ccc(F)cc21
Potency [1]: inactive
Potency [2]: inactive
Potency [3]: inactive
outcome [19]: inactive
outcome [5]: inactive
Potency [6]: inactive
outcome [17]: inactive
outcome [7]: inactive
Potency [8]: inactive
outcome [9]: inactive
outcome [10]: inactive
outcome [11]: inactive
Potency [18]: inactive
outcome [12]: inactive
Potency [13]: inactive
Potency [14]: inactive
Potency [15]: inactive

O=Cc1c(Cl)cccc1Cl
Potency [1]: inactive
Potency [2]: inactive
Potency [16]: inactive
Potency [3]: inactive
Potency [6]: inactive
outcome [17]: inactive
outcome [7]: inactive
Potency [8]: inactive
outcome [9]: inactive
outcome [10]: inactive
outcome [11]: inactive
Potency [18]: inactive
outcome [12]: inactive
Potency [13]: inactive
Potency [14]: inactive
Potency [15]: inactive

CO[Si](C)(OC)OC
Potency [1]: inactive
Potency [2]: inactive
Potency [3]: inactive
outcome [19]: inactive
outcome [5]: inactive
outcome [17]: inactive
Potency [8]: inactive
outcome [9]: inactive
outcome [10]: inactive
outcome [11]: inactive
Potency [18]: inactive
outcome [12]: inactive
Potency [13]: inactive
Potency [14]: inactive
Potency [15]: inactive

CC1=CC(O)CC(C)(C)C1 (stereo unspecified)
Potency [1]: inactive
Potency [2]: inactive
Potency [3]: inactive
outcome [19]: inactive
outcome [5]: inactive
Potency [6]: inactive
outcome [17]: inactive
outcome [7]: inactive
Potency [8]: inactive
outcome [9]: inactive
outcome [10]: inactive
outcome [11]: inactive
Potency [18]: inactive
outcome [12]: inactive
Potency [13]: inactive
Potency [14]: inactive
Potency [15]: inactive

C=CC(C)(C)CC(=O)OC
Potency [1]: inactive
Potency [2]: inactive
Potency [16]: inactive
Potency [3]: inactive
outcome [5]: inactive
outcome [17]: inactive
outcome [7]: inactive
Potency [8]: inactive
outcome [9]: inactive
outcome [10]: inactive
outcome [11]: inactive
Potency [18]: inactive
outcome [12]: inactive
Potency [13]: inactive
Potency [14]: inactive
Potency [15]: inactive
